JMJD2A Tudor inh: inhibitors of human JMJD2A Tudor domain. O75164. AlphaScreen JMJD2A-Tudor / H3K4me3 peptide binding. Potency, µM (top dose mostly 114 µM), inactives show at the top dose activity change, negative = inhibition, actives largely listed as inhibitors. 390,000 tested, 4.4% active. AID 504339; also: potency is read from the fitted curve at half-maximal effect; % is scaled to controls: 0 for no effect and ±100 for the full control effect; nearly all actives have a fitted effect of over 50% in size
BAZ2B inh: blocks human BAZ2B. Q9UIF8. 360,000 tested, 4.4% active. AlphaScreen BAZ2B-H3K14Ac peptide displacement. Potency, µM (highest dose often 114 µM), for inactives: at the top dose activity change, negative = inhibition, most hits filed as inhibitors; also: potency is read from the fitted curve at half-maximal effect; % is scaled to controls: 0 for no effect and ±100 for the full control effect; nearly all actives have a fitted effect of over 60% in size
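Protein-peptide AlphaScreen: BAZ2B 50 nM, b-H3K14Ac 50 nM, 1x PBS pH 7.4 + 0.01% Tween-20. Preincubation 30 min RT; cpd 30 min RT (top 110 uM); beads 20 min RT, light-protected.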
PI5P4Ka inh: blocks human PI5P4K alpha kinase activity | P48426 | 330,000 tested, 1.2% active | max response, % | PI5P4Kalpha enzyme, ADP-Glo luminescence, 60 min; active compounds read low | AID 652105; active = max response of -50% or lower; inconclusive = between -30% and -50%; inactive = -30% or higher; also: value at the top dose of about 77 µM; % is scaled to controls: 0 for no effect and ±100 for the full control effect
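Compounds were pin-transferred onto PI5P4Kalpha and substrate in HEPES pH 7.4 buffer with EGTA, CHAPS and 5% DMSO. ATP (5 microM final) started the reaction, which ran 60 minutes at room temperature before ADP-Glo detection.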
PLK1 PBD block: inhibitors of human PLK1 polo-box domain binding; P53350; Plk1 PBD binding of FITC phosphopeptide, fluorescence polarization; Potency, µM, for the others: max response, negative = inhibition, hits mostly inhibitors; 360,000 tested, 2.8% active; also: potency is read from the fitted curve at half-maximal effect; series mostly up to about 57 µM; % is scaled to controls: 0 for no effect and ±100 for the full control effect; nearly all actives have a fitted effect of over 65% in size
Target sequence (P53350 whole entry, looked up, the tested form may be a part): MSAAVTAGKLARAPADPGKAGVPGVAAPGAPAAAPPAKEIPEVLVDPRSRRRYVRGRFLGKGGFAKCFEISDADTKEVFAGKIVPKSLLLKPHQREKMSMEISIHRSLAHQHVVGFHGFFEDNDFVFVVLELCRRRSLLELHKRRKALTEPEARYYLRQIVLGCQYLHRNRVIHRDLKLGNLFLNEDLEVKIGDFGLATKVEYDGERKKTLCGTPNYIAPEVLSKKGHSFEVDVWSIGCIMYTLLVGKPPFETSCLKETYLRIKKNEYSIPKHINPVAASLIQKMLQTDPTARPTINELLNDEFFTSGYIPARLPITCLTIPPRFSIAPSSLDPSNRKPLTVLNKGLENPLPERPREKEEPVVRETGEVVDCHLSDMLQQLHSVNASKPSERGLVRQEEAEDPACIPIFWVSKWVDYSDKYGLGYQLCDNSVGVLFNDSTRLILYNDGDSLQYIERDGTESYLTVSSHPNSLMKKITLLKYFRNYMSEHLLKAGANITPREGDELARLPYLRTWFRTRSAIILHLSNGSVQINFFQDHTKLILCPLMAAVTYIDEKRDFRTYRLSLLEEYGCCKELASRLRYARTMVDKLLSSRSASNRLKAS
HP1b chromo inh: HP1-beta chromodomain-methylated histone interaction inhibition. P83916. AlphaScreen HP1-beta / biotin-H3K9me3 peptide binding. Potency, µM (top dose mostly 114 µM), inactives show at the top dose activity change, negative = inhibition, usual class: inhibitors. 390,000 tested, 0.56% active; also: potency is read from the fitted curve at half-maximal effect; nearly all actives have a fitted effect of over 70% in size
Target sequence (P83916 whole entry, looked up): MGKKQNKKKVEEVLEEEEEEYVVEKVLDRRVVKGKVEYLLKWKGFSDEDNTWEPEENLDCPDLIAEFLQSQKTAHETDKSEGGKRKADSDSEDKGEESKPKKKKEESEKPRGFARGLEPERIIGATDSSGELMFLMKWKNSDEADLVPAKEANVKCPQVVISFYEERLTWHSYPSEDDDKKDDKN
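HP1-beta protein (50 nM final) preincubated 30 min at room temperature with biotinylated H3(1-18)K9me3 peptide (50 nM) in PBS pH 7.4, 0.01% Tween-20, then compound added for 30 min. AlphaScreen streptavidin donor/nickel chelate acceptor beads (10 ug/mL final), 30 min dark, luminescence read.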
G9a block: inhibitors of human histone lysine methyltransferase G9a | Q96KQ7 | G9a H3K9 monomethylation, AlphaScreen, 2 h | Potency, µM (top dose mostly 102 µM), inactives show at the top dose activity, negative = inhibition, actives largely listed as inhibitors | 350,000 tested, 8.8% active; also: potency is read from the fitted curve at half-maximal effect; % is scaled to controls: 0 for no effect and ±100 for the full control effect; nearly all actives have a fitted effect of over 75% in size
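Using a bead-based AlphaScreen, monomethylated H3K9 product from 2 h room-temperature reactions (G9a 20 nM, peptide 500 nM, SAM 20 uM) was detected with 0.5 ug/mL rabbit anti-H3K9me1 antibody.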
* marks the source's active call; other numbers are inactive results; ? = inconclusive; nt = no result given; ! = a repeat was not active; [ ] = another dose, or the depositor's remark. Compounds with a hit are over-represented: about 12% of the library has one in this group of screens. Unless noted, calls follow the shape of the dose curve; as a rule, active = well fitted curve in the direction sought with a large enough effect; inconclusive = small, poorly fitted or top-dose-only effect, or another doubt; inactive = no such curve, though single readings can be large; an effect the other way counts as inactive or inconclusive.

SMILES	JMJD2A Tudor inh	BAZ2B inh	PI5P4Ka inh	PLK1 PBD block	HP1b chromo inh	G9a block
Cc1cccc2cc(-c3ccccc3)c(-c3ccccc3)c[n+]12	?	?	-18.9	?	?	1.2%[59 µM]
CCOc1ccccc1CN1CCNC(=O)C1CC(=O)NC1CCCCC1 (configuration not stated)	-26.7%	-18.4%	2.1	-11.1%	40.1%	-4.9%[0.0925 µM]
COC(=O)c1[nH]c2cc(OC)c(OC)cc2c1NC(=O)CN1CCN(Cc2ccccc2)CC1	nt	-4.4%	nt	nt	nt	-8.7%[59 µM]
COC(=O)c1[nH]c2ccccc2c1NS(=O)(=O)c1ccc(F)c(C)c1	-12.6%	-3.0%	-0.3	-0.1%	14.8%	?
COc1ccc2sc(C)[n+](C)c2c1	-2.1%	3.4%	-6.2	-4.3%	72.7%	?
CN1CCN(NC(=O)CN2C(=O)/C(=C/c3c(Cl)cccc3Cl)SC2=S)CC1	?	?	-5.2	-25.2%	19.9%	56.2µM*
CCOC(=O)c1cc(S(=O)(=O)N2CCN(c3cc(C)ccc3C)CC2)[nH]n1	-32.6%	50.1µM*	nt	nt	-4.1%[57 µM]	3.98µM*
CCN(CCO)c1nc(SC)nc2c1sc1nc(-c3ccco3)c3c(c12)CCC3	-9.7%	50.1µM*	19.8	?	5.7%	?
COc1ccc(NC(=O)CSc2nnc(C)s2)cc1S(=O)(=O)N1CCOCC1	-3.9%	9.6%	4.3	-16.2%	29.7%	-8.5%[59 µM]
Cc1ccc(NC(=S)N(CCN2CCOCC2)Cc2ccccc2F)cc1Cl	-7.5%	?	9.5	-18.7%	36.9%	10.5%
O=C(Nc1ccc(CN2CCOCC2)cc1)c1ccc(Cl)cc1	-16.2%	-2.7%	-3.4	2.2%	36.5%	-9.5%
O=C(CC1C(=O)NCCN1Cc1ccc(F)cc1)NC1CCCCCCC1 (configuration not stated)	8.9%	-22.6%	0.9	-10.6%	34.7%	50.1µM*
Cc1ccc(/C(C#N)=C\c2ccc(N3CCOCC3)o2)cc1	56.2µM*	79.4µM*	nt	11.6%	?	2.51µM*
OCCOCCOc1cccc2[nH]ccc12	-10.3%	-18.9%	0.5	-6.2%	13.2%	-6.8%
O=C(Cc1ccc(Cl)cc1)NNC(=S)NC(=O)c1cccs1	-22.7%	-12.5%	0.9	-9.2%	2.4%	35.5µM*
CCOc1ccc(Nc2nc(N)c([N+](=O)[O-])c(N3CCOCC3)n2)cc1	-20.0%	-17.4%	-11.2	-3.4%	-7.1%	?
Cc1[nH][nH]c(=O)c1C(c1ccc(-c2ccc(Cl)c(Cl)c2)o1)c1c(C)[nH][nH]c1=O	?	?	-18.0	15µM*	-34.6%	11.2µM*
Cc1cc2nnc(SC(C)C#N)n2c2ccccc12 (configuration not stated)	10µM*	6.4%	-1.8	21.2µM*	2.6%	3.16µM*
C=CCc1cc(/C=C/c2nc(O)c([N+](=O)[O-])c(=O)[nH]2)cc(OC)c1O	-25.6%[57.1 µM]	?	-64.5*	-20.7%	-6.3%	50.1µM*
CCSc1ncc(Cl)c(C(=O)Nc2sc3c(c2C(=O)NCc2cccnc2)CCCC3)n1	100µM*	5.2%	nt	2.8%	9.8%	25.9%[59 µM]
CC(=O)Oc1cc2oc(=O)cc(C)c2cc1OC(C)=O	-34.3%	50.1µM*	nt	-13.9%	26.2%	0.501µM*
O=C(O)CCCN1C(=O)/C(=C\c2ccco2)SC1=S	79.4µM*	?	-26.9	-21.0%	?	44.7µM*
O=C(Nc1ccc(N2CCOCC2)cc1)c1cc2c(s1)CCCC2	?	39.8µM*	0.8	-6.7%	-0.2%	39.8µM*
COCCNC(=O)c1ccccc1N(Cc1ccccc1)S(=O)(=O)c1ccc(C)cc1	-17.2%	-16.2%	-11.6	26.7µM*	-16.9%	-34.1%
CN(C)c1ccc(C2C=C(c3ccccc3)Nc3nnnn32)cc1 (configuration not stated)	-10.0%	4.8%	nt	nt	35.6%	?
SMILES	JMJD2A Tudor inh	BAZ2B inh	PI5P4Ka inh	PLK1 PBD block	HP1b chromo inh	G9a block
CCN1CCN(c2ccc(S(=O)(=O)N3CCOCC3)cc2NC(=O)c2ccc(C(F)(F)F)cc2)CC1	-15.9%	11.4%	-1.0	-9.4%	10.2%	0.3%[0.501 µM]
Cn1c(=O)[nH]c(=O)c2c1nc1n(CCO)c(-c3ccccc3)cn21	-20.3%	-3.3%	nt	nt	38.6%	10.2%[59 µM]
OCCNC1=NCCN1	0.8%	-32.3%	1.2	-1.1%	17.4%	-45.9%[12.7 µM]
Cc1cc(N2CCN(c3ccccc3)CC2)nc(-n2nc(C)cc2C)n1	44.7µM*	?	nt	-8.7%	15.8%	10.7%[2.33 µM]
Cc1cc2oc3c(c(=O)c2cc1C)C(c1ccc(F)cc1)N(CCCN1CCOCC1)C3=O (configuration not stated)	-15.6%	4.1%	0.4	-15.1%	24.5%	?
Oc1c(C=Nc2ccccc2Cl)[nH]c2ccccc12	?	-13.4%	-3.9	0.0%	-22.2%	8.91µM*
O=[N+]([O-])C1=CC=C2C(=NC3(CCCCC3)N2O)C1=NC1CCCCC1	?	3.16µM*	nt	-12.0%	12.6µM*	nt
Cc1cc(Cl)c(OCCOCCN2CCN(C)CC2)c(Br)c1	7.94µM*	50.1µM*	-3.0	2.0%	?	?
O=C(O)[C@@H]1CN[C@@H](C(=O)O)C1	nt	nt	nt	nt	nt	27.3%[59 µM]
COc1ccc(C2(C)NC(=O)N(CC(=O)Nc3c(C)n(C)n(-c4ccccc4)c3=O)C2=O)cc1 (configuration not stated)	4.1%	-1.7%	-3.2	1.7%	16.9%	56.2µM*
Cn1c(O)c(/C=C2\C=Nc3ccccc32)sc1=Nc1ccc(C(=O)O)cc1	-33.7%	50.1µM*	-65.6*	-22.2%	20.6%	35.5µM*
CC(=O)N1CCc2c(sc(NC(=O)c3ccc([N+](=O)[O-])o3)c2C#N)C1	?	56.2µM*	?	23.8µM*	?	2.82µM*
O=c1cc(-c2ccccc2)[nH]c2[nH]n(-c3ccccc3)c(=O)c12	-30.8%	?	nt	-5.3%	-7.6%	44.7µM*
CNC(=S)N(CCc1c(C)[nH]c2ccc(OC)cc12)Cc1cc(OC)c(OC)c(OC)c1	?	44.7µM*	4.1	-8.3%	3.2%	50.1µM*
O=C(O)CCNc1cc(N2CCN(C(=O)c3ccco3)CC2)c2noc3c2c1C(=O)c1ccccc1-3	17.8µM*	12.6µM*	-58.4*	48.8%	?	10µM*
COc1ccc(C(=O)O)cc1COc1ccc(NC(C)=O)cc1	-2.0%	nt	nt	nt	nt	nt
O=C(NCCC(=O)N1CCN(c2ccccn2)CC1)c1ccc(Cl)cc1	-3.5%	nt	-2.6	-0.3%	25.5%	nt
COc1ccccc1N1CCN(CC(O)COc2ccc(Cl)c(C)c2)CC1 (configuration not stated)	89.1µM*	?	nt	nt	-9.7%	?
O=C(O)c1cccc(N2C(=O)c3cc4cccc(Br)c4cc3C2=O)c1	-22.7%	?	1.1	-10.8%	56.6%	11.2%
O=C(NC(=S)Nc1ccccc1)c1cc(-c2ccccc2)nc2ccccc12	?	?	-0.2	-13.7%	-26.4%	?
O=c1[nH]nc(Sc2ncnc3sccc23)n1CCc1ccccc1	-20.0%	-5.0%	-15.6	-19.9%	66.4%	39.8µM*
Cc1onc(-c2ccccc2)c1C(=O)OCCOc1ccccc1F	-10.0%[57.1 µM]	115.5%	9.7	26.7µM*	149.3%	308.2%
